PubChem BioAssay AID1851 (National Center for Advancing Translational Sciences (NCATS), 2009)
Screen size: about 16,000 compounds; about 4,000 (25%) were called active. Not shown: some 26% with an inconclusive outcome. A selection follows. Unmarked numbers belong to inactive results. Calls come from the whole dose curve; as a rule, active = well fitted curve in the direction sought with a large enough effect; inconclusive = small, poorly fitted or top-dose-only effect, or effect the other way; inactive = no such curve, though single readings can be large or run the other way.
% is set by controls: 0 for no effect and ±100 for the full control effect.

Each molecule was assayed against Cytochrome P450 2C9 (Homo sapiens) (UniProt P11712) (assay: Cytochrome panel assay with activity outcomes). Conditions: recombinant CYP, pro-luciferin dealkylation, luminescence, p450-cyp2c9; series mostly up to 57.1 µM.
Sequence of Cytochrome P450 2C9 (Homo sapiens) (P11712 whole entry, looked up): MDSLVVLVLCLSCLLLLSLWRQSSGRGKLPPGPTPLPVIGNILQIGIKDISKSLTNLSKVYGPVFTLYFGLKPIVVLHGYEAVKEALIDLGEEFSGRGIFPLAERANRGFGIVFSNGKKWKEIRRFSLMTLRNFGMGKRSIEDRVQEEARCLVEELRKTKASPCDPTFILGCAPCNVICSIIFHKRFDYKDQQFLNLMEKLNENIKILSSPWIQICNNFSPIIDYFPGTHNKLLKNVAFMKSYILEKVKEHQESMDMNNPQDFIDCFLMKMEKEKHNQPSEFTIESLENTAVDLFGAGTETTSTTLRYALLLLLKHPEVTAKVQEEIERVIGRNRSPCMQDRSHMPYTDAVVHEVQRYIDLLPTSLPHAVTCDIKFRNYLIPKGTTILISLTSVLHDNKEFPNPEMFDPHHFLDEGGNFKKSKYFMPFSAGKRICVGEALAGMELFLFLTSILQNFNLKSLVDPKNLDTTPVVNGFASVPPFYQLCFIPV
Work on `CNc1ccnc(-c2ccccc2OC)n1` yielded an activity, negative = inhibition of -17.5% [at 2.29 µM].
In the case of `CN1CCCC[C@@H]1CCN1c2ccccc2Sc2ccc(S(C)=O)cc21` (some centres not stated), the AC50 is reported as “inactive”.
For `COc1ccc(CCn2c(=N)c(C(=O)NCc3ccco3)cc3c(=O)n4ccccc4nc32)cc1`, the AC50 was 20 µM (active).
In the case of `O=C(O)c1ccc(Sc2nnnn2-c2ccccc2)c([N+](=O)[O-])c1`, the AC50 is reported as “inactive”.
For `O=C(N/N=C\c1ccc(-c2ccccc2[N+](=O)[O-])o1)C1COc2cc3ccccc3cc2O1` (configuration not stated), the AC50 was 1 µM (active).
Molecule `CC(=O)N[C@@H]1CONC1=O` has an activity, negative = inhibition of -5.39% [at 11.4 µM].
For `O=C1C(C2=NC(C(=O)O)C3C(=O)N(c4ccc(Cl)cc4)C(=O)C23)=C(O)c2ccccc21` (configuration not stated), the AC50 was “inactive”.
In the case of `CCOC(=O)N1CCC(NC(=O)CSCc2cnn(-c3ccccc3)c2-n2cccc2)CC1`, the AC50 is reported as 4.47 µM (active).
In the case of `O=[N+]([O-])c1cccc(-c2nc(-c3ccccc3)c(-c3cccs3)[nH]2)c1`, the AC50 is reported as “inactive”.
With `COc1ccccc1-c1cc(-n2ccnc2)ncn1` the activity, negative = inhibition was -8.14% [at 2.29 µM].
With `NC(N)=NC(N)=Nc1ccccc1` the AC50 was “inactive”.
For `COc1ccc(OC)c2[nH]c(=O)c(CCNC(=O)c3ccc(S(=O)(=O)N4CCCC4)cc3)cc12`, the AC50 was 11.2 µM (active).
Work on `OCCN(CO)CO` yielded an activity, negative = inhibition of -10.4% [at 11.4 µM].
With `CCOC(=O)c1ccc(Nc2nc(=O)c3cccnc3s2)cc1` the AC50 was 7.94 µM (active).
For `CCCCN(C)S(=O)(=O)c1ccc(C(=O)Nc2nnc(CSC)o2)cc1`, the AC50 was 0.794 µM (active).
In the case of `CCC1=NN(C(=O)CCc2ccccc2)C(O)(C(F)(F)F)C1` (configuration not stated), the AC50 is reported as 4.47 µM (active).
For `CN(C)CCCN1CCC2(CCC(C(C)(C)C)CC2)CC1`, the activity, negative = inhibition was 13% [at 11.4 µM].
In the case of `Cc1ccc(N(Cc2ccc([N+](=O)[O-])cc2)C(=O)c2ccco2)cc1`, the AC50 is reported as 3.16 µM (active).
For `CC1CCCCN1c1nc(-c2ccncc2)nc2ccccc12` (configuration not stated), the AC50 was 0.398 µM (active).
For `N#CC(CC(=O)O)=C(c1ccccc1)c1ccccc1`, the activity, negative = inhibition was -16.4% [at 11.4 µM].
With `CCOC(=O)[C@@]12C[C@@H]1/C(=N/O)c1ccccc1O2` the AC50 was “inactive”.
`C[N+]1(C)CCC(OC(=O)C(c2ccccc2)c2ccccc2)CC1` was tested, and the AC50 was “inactive”.
`COc1ccccc1CNc1ncncc1-c1ccccc1C(F)(F)F` was tested, and the activity, negative = inhibition was -18.6% [at 2.29 µM].
For `COc1ccc(/C=N/NC(=O)c2ccn[nH]2)cc1COc1ccc(F)cc1`, the AC50 was 25.1 µM (active).
In the case of `Cn1c(=NC(=O)CCl)sc2ccccc21`, the AC50 is reported as “inactive”.
For `Cc1ccc(C(C(=O)NC2CCCCC2)N2CCN(C(=O)c3ccco3)CC2)cc1` (configuration not stated), the AC50 was “inactive”.
`O=C(CCN1CCc2ccccc2C1)Nc1ccc(F)cc1` was tested, and the AC50 was “inactive”.
`CCCCNC(=O)CN1C(=O)NC2(CCCc3ccccc32)C1=O` (configuration not stated) was tested, and the AC50 was 2.24 µM (active).
For `CN(c1ccc(C(=O)NCc2ccccn2)cc1)S(C)(=O)=O`, the AC50 was “inactive”.
With `COc1cccc2c1C(=O)c1c(O)c3c(c(O)c1C2=O)C[C@@](O)(C(=O)CO)C[C@H]3O[C@H]1C[C@@H](N)[C@H](O)[C@@H](C)O1.[W]` the activity, negative = inhibition was 3.88% [at 11.4 µM].
For `O=C(NNC(=O)C1CC(c2cccnc2)=NO1)Nc1cccc(F)c1` (configuration not stated), the AC50 was “inactive”.
For `COc1ccc([C@@H]2CNC(=O)C2)cc1OC1CCCC1`, the AC50 was “inactive”.
`CC(=O)N[C@@H](C(=O)O)C(C)(C)SN=O` was tested, and the AC50 was “inactive”.
For `CCN(CC)CC[n+]1ccc2c(C)c3[nH]c4ccccc4c3c(C)c2c1`, the activity, negative = inhibition was 3.85% [at 11.4 µM].
With `COc1cccc(/C=N/NC(=O)c2cccc([N+](=O)[O-])c2)c1OS(=O)(=O)c1ccc(C)cc1` the AC50 was 3.55 µM (active).
`O=C(O)C1CCC(=O)N(C2CC2)C1c1ccccc1` (configuration not stated) was tested, and the AC50 was “inactive”.
Molecule `CN(CC(=O)O)CC(=O)O` has an activity, negative = inhibition of -7.68% [at 11.4 µM].
`OCCN1CCN(CCOc2cccc(Cl)c2)CC1` was tested, and the AC50 was “inactive”.
`O=[N+]([O-])c1ccc(N2CCCC2)cc1NCc1ccccc1` was tested, and the AC50 was 1.58 µM (active).
`CCc1nnc(NC(=O)C2Cc3ccccc3CN2S(=O)(=O)c2ccc(C)cc2)s1` (configuration not stated) was tested, and the AC50 was 3.98 µM (active).
`CS(=O)(=O)N1CCC[C@@]2(CCN(c3ccncc3)C2)C1` was tested, and the AC50 was “inactive”.
With `CCC(C)NC(=O)C1CCCN(C(=O)NC2CCCCC2)C1` (configuration not stated) the AC50 was 20 µM (active).
In the case of `CC1=NC(C)(C)Cc2ccccc21`, the AC50 is reported as “inactive”.
With `CCOC(=O)C1=C(C)NC2(O)c3ccccc3C(=O)C12O` (configuration not stated) the AC50 was “inactive”.
In the case of `CO[C@@H]1COC(=O)[C@H](C)NC(=O)[C@@H](C)COC(=O)CCC[C@H]1C`, the activity, negative = inhibition is reported as 10.9% [at 11.4 µM].
With `CC(C)NC(=O)N1CCC2(CC1)CCN(C(=O)c1cccn1C)CC2` the AC50 was “inactive”.
With `CCc1nc(SCC(=O)c2ccc(Cl)s2)c2oc3ccccc3c2n1` the AC50 was 1.12 µM (active).
`Clc1ccccc1-c1nc(NCc2cccnc2)c2ccccc2n1` was tested, and the activity, negative = inhibition was -14.1% [at 2.29 µM].
`O=C(O)c1cc(=O)[nH]c(SCc2ccccc2)n1` showed an activity, negative = inhibition of -7.95% [at 11.4 µM].
In the case of `Cc1ccccc1NC(=S)NN1CCN(C)CC1`, the AC50 is reported as “inactive”.
`CN(N=O)C(=O)N[C@H]1[C@@H](O)[C@H](O)[C@H](CO)O[C@@H]1O` was tested, and the AC50 was “inactive”.
For `O=C(O)NCC1CCCCC1` (tested in a mixture with another compound), the activity, negative = inhibition was -18.2% [at 11.4 µM].
For `C=CCOc1ccc(CNC(C)(C)CO)cc1OC`, the AC50 was “inactive”.
In the case of `Cc1sc2ccccc2[n+]1CCC(=O)O`, the activity, negative = inhibition is reported as 9.02% [at 11.4 µM].
With `COCCn1c(=O)c(-c2ccccc2)nc2cnc(Oc3cccc(Cl)c3)nc21` the AC50 was 0.501 µM (active).
`COc1cccc(CNC(=O)CCNC(=O)Cn2ccc3ccccc3c2=O)c1` was tested, and the AC50 was 3.16 µM (active).
With `Nc1nc2c(ncn2[C@@H]2C=C[C@@H](CO)C2)c(=O)[nH]1` the activity, negative = inhibition was 3.99% [at 11.4 µM].
For `Cc1ccc(C)c(NC(=O)C2CC3c4ccccc4C2c2ccccc23)c1` (configuration not stated), the AC50 was 5.01 µM (active).
With `CCn1c(=O)c2[nH]c(-c3ccccc3)nc2n(CC)c1=O` the AC50 was “inactive”.
`COC(=O)c1ccccc1N/C=C1\CCc2c(c(C)nn2-c2ccccn2)C1=O` was tested, and the AC50 was 14.1 µM (active).
`CCn1cc(C(=O)O)c(=O)c2cc3c(cc21)OCO3` was tested, and the AC50 was “inactive”.
With `CCNC(=O)C/C(C)=N/NC(=O)C12CC3CC(CC(C3)C1)C2` the AC50 was “inactive”.
